FBPA Giardia inh – qHTS Assay for Inhibitors of Fructose-1,6-bisphosphate Aldolase from Giardia Lamblia. A8B2U2. Potency, µM (titrated, usually from 59.6 µM), for the others: at the highest dose activity, negative = inhibition, hits mostly inhibitors. 290,000 compounds, 0.71% hits. purified Giardia FBPA; further: potency means the concentration at half of the fitted maximal effect; on the % scale 0 is the no-effect control and ±100 the full control effect; nearly all actives have a fitted effect of over 55% in size
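40 nM FBPA preincubated 10 min at RT with compound (up to 57.5 uM final), then substrate plus GAPDH/TPI/NAD/arsenate coupling and diaphorase/resazurin added. Fluorescence read after 20 min at RT, 525/598 nm.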
LmPK inh – qHTS Assay for Inhibitors of Leishmania Mexicana Pyruvate Kinase (LmPK) | purified LmPK, Kinase-Glo ATP luminescence, 1 h | Potency, µM (series often up to 57.5 µM), inactives show at the top dose activity change, negative = inhibition, actives largely listed as inhibitors | 290,000 compounds, 0.37% hits | AID 1721, 2009; further: potency means the concentration at half of the fitted maximal effect; on the % scale 0 is the no-effect control and ±100 the full control effect
Target sequence (Q27686 whole entry, looked up): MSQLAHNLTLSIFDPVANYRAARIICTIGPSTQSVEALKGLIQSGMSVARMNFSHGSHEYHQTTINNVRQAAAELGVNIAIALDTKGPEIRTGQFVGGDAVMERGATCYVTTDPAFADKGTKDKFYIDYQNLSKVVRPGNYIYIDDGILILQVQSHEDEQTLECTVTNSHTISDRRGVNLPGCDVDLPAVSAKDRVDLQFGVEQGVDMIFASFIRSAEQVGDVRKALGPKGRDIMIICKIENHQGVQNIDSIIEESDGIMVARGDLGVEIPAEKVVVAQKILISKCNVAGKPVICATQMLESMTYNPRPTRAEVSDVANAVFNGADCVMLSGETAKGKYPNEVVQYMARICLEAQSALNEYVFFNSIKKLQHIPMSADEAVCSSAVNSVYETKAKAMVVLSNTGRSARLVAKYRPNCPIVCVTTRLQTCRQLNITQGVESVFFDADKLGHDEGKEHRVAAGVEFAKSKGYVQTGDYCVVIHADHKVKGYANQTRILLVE
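Kinase-Glo luminescence read after 1 h RT reaction of 0.1 nM LmPK with 0.5 mM PEP and 0.1 mM ADP. Activity scaled between uninhibited and enzyme-free controls.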
Cycloheximide cs – Cycloheximide Counterscreen for Small Molecule Inhibitors of Shiga Toxin. cell reporter, cycloheximide protein synthesis inhibition counterscreen. max response, %. 300,000 compounds, 12% hits; in the data active means max response mostly above about 13%, no sharp cut-off; inactive means mostly below about 14%; further: read at 38.3 µM for the half of the compounds with a filed dose; 0% is about no effect
Shiga inhibitor – A qHTS for Small Molecule Inhibitors of Shiga Toxin. Vero cells, Shiga toxin protein synthesis inhibition reporter. inhibition, % at 38.7 µM. 290,000 compounds, 9.2% hits; in the data active means inhibition mostly above about 28%, no sharp cut-off; inactive means mostly below about 43%; further: 0% is about no effect
NS1 inh – qHTS Assay for Inhibitors of Influenza NS1 Protein Function; 270,000 compounds, 0.4% hits; Potency, µM (doses to about 46.1 µM), for inactives: at the highest dose activity, positive = more growth; calls by dose curve; further: potency means the concentration at half of the fitted maximal effect; actives are rising curves; nearly all actives have a fitted effect of over 50% in size
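OD600 was taken as the measure of yeast growth restored by compound in an NS1-expressing S. cerevisiae strain. Cells had been washed out of glucose medium and diluted 1:100 into galactose -URA medium, pH 6.0.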
Active calls of the source: *; i = inactive; ? = inconclusive; . = no result shown; + = active, no number; [ ] = dose if it differs, or a comment. Rows were chosen to be rich in hits. Some 14% of all compounds tested hit in one or more screens of this group. Unless noted, the call rests on the fitted dose curve; in most records, active means well fitted curve in the direction sought with a large enough effect; inconclusive means small, poorly fitted or top-dose-only effect, or another doubt; inactive means no such curve, though single readings can be large; an effect the other way counts as inactive or inconclusive.

SMILES	FBPA Giardia inh	LmPK inh	Cycloheximide cs	Shiga inhibitor	NS1 inh
FC(F)(F)c1ccc(-c2nnc(-c3cccnc3)o2)cc1	0.5%	-3.2%	-2.5	-6.1	-13.8%
CC1(C)Cc2c(sc(NC(=O)C(=O)NCCCN3CCOCC3)c2C#N)CO1	.	-8.8%	4.1	-10.2	7.1%
Cc1ccc(Cc2nc(-c3cccnc3)no2)cc1	3.6%	-1.9%	33.9*	111.4*	-11.3%
CS(=O)(=O)N1CCC[C@@]2(CCN(Cc3nccs3)C2)C1	0.6%	.	.	.	.
CN(C)c1ccc(N/C=C/C(=O)c2ccco2)cc1	?	7.08µM*	48.9*	91.1*	-1.5%
Cc1cc(C)cc(Nc2ncnc3nc[nH]c23)c1	-0.2%	-14.7%	17.0	40.5*	-2.5%
COc1ccc(-c2nnc(SCC(N)=O)n2N)cc1	1.7%	1.9%	1.2	24.6	1.6%
Cc1cc(C)nc(SCC(=O)Nc2ccc(S(=O)(=O)Nc3ncccn3)cc2)n1	-18.6%	0.5%	35.4*	74.9*	-47.1%
O=C(CCc1nc(-c2ccccc2)no1)NC1CCCCC1	0.7%	7.0%	12.4*	28.6	-16.7%
COc1cccc(CN(C)CC(=O)NCc2ccc(C)cc2)c1	?	0.9%	-2.5	-7.6	-1.2%
O=C1CCC(=O)N1CC(=O)N1CCCc2ccccc21	-5.6%	2.5%	-4.0	-11.8	-5.8%
CN(C)CCCO[C@H]1[C@@H]2OC(C)(C)O[C@@H]2O[C@@H]1[C@H](O)CO	3.8%[21.7 µM]	.	.	.	.
O=S(=O)(Nc1nc2ccccc2nc1N1CCc2ccccc2C1)c1ccc(Cl)cc1	-20.9%	-0.2%	71.4*	25.4*	-2.2%
Cc1ccc(NC(=O)/C(C#N)=N/Nc2ccc(C(=O)O)cc2)c(C)c1	-9.3%	-16.8%	7.7	2.9	2.0%
COc1ccccc1-n1c(O)c(/C=N/NC(=S)Nc2ccccc2)c(=O)[nH]c1=S	?	1.8%	21.6*	31.8	9.4%
CCC(C(=O)O/N=C(\N)c1ccc(C)cc1)c1ccccc1 (stereo unspecified)	-4.3%	-3.3%	13.9	21.0	3.1%
Cc1ccc(C(=O)N/N=C\c2ccc(Br)o2)o1	1.8%	-2.3%	16.4	30.2	-45.2%
CCOC(=O)N1CCN(c2nc(-c3ccc(OC)cc3)no2)CC1	-0.3%	-10.3%	26.0*	62.0*	-14.5%
Cc1oc(-c2cc(F)ccc2F)nc1CN1CCN(c2ncnc3ccccc23)CC1	1.9%	4.0%	24.6*	18.8	5.0%
CCOC(=O)c1nn(-c2ccc(Cl)cc2)c(C)cc1=O	9.2%	0.7%	-0.9	-4.8	0.6%
c1cnc2nc(-c3ccc4c(c3)OCO4)cn2c1	-2.1%	?	34.7*	37.7*	-3.9%
O=C(Nc1ccc([As](=O)(O)O)cc1)Nc1cccc(Cl)c1Cl	.	.	.	.	2.1%
Cn1c(N2CCCC2)nc2c1c(=O)[nH]c(=O)n2C	-7.4%	-9.0%	-1.0	-10.2	?
O=C(Nc1cccc(F)c1)C1CCN(C(=O)NCc2ccccc2)CC1	.	0.1%	-1.4	-2.9	1.2%
O=C(Nc1ccc(Cl)c(S(=O)(=O)N2CCOCC2)c1)c1ccc2c(c1)OCCO2	0.1%	1.7%	24.4*	46.8*	.
SMILES	FBPA Giardia inh	LmPK inh	Cycloheximide cs	Shiga inhibitor	NS1 inh
CC1CC1C(=O)OCc1cc(=O)n2cc(Br)ccc2n1 (stereo unspecified)	12.1%	-0.3%	28.6*	117.4	-8.9%
NS(=O)(=O)c1nn2cc(-c3ccccc3)nc2s1	2.9%	.	19.2*	59.3*	.
COC(=O)N1C(=O)[C@@](c2ccccc2)(C(C)C)N1C(=O)OC	-2.6%	-5.3%	20.0*	10.2	-17.8%
COCC(=O)N1CCC[C@@]2(CCN(C(=O)Nc3cccc(C#N)c3)C2)C1	1.5%	.	.	.	.
Cc1cnc(CNc2cc(-c3cccc(C#N)c3)ncn2)cn1	0.7%	.	.	.	.
Cc1cc(F)ccc1NC(=O)CS(=O)(=O)c1cccc2nsnc12	.	.	-5.4	-5.0	.
O=C(c1ccco1)N1CCN(C(=O)c2cc(-c3ccccc3)nc3ccccc23)CC1	2.8%	-2.0%	19.4*	12.9	-0.9%
CC(C)C(C)NC(=O)Cn1cnc2c(oc3ccccc32)c1=O (stereo unspecified)	17.6%	-1.5%	16.9*	37.6	-13.7%
COc1ccc(NC2=C(NCCO)C(=O)c3ccccc3C2=O)cc1	?	-16.3%	52.5*	80.9*	-2.2%
O=C(/C=C/c1ccccc1)NC(=S)NNS(=O)(=O)c1ccccc1	0.9%	-2.0%	-3.5	9.0	1.8%
C(=N\Nc1nc(-c2cccnc2)nc2ccccc12)/c1ccccc1	-13.1%	-10.6%	23.4*	49.5*	12.5%
COc1cccc(OC)c1OC(=O)/C=C/c1ccc(C)o1	-11.7%	-0.4%	-4.9	-3.5	-12.2%
O=C(NN=C(Cc1ccccc1)Cc1ccccc1)c1ccccc1F	-3.6%	3.2%	37.5*	90.7*	.
COc1ccc(N=Cc2ccc(-c3ccccc3)o2)cc1	-26.1%	-1.0%	16.3*	11.0	-3.5%
CCc1ccc(N2Cc3ccccc3C2)cc1	-18.6%	-25.8%	58.4*	98.6*	5.6%
O=C(N/N=C/c1ccc(N2CCOCC2)o1)c1cccc([N+](=O)[O-])c1	?	-2.9%	0.8	13.2	?
COc1ccc(-c2csc(NC(=O)c3ccco3)n2)cc1	-12.9%	-11.3%	55.5*	50.1*	-46.5%
Cc1c(O)ccc(NC(=O)/C=C/c2ccccc2)c1C	-2.2%	-0.9%	12.4	47.7*	-2.1%
Cc1c2cc[n+](CCN3CCCCC3)cc2c(C)c2c1[nH]c1ccc(O)cc12	.	.	.	.	-30.5%
O=C(O)c1cc(NN=Nc2ccc(Br)cc2)cc([N+](=O)[O-])c1	21.1%	17.1%	6.3	6.3	8.5%
CC(=O)Nc1ccc(/C=C/C(=O)c2ccc3c(c2)OCCO3)cc1	6.9%	-2.4%	23.5*	45.2*	-16.1%
COc1ccc(CN2C(=O)c3cccnc3C2=O)cc1S(=O)(=O)N(C)c1cccc(C)c1	5.6%	-0.3%	-3.3	-1.0	-3.7%
CCOCCC(=O)Nc1nnc(CCc2ccccc2)s1	12.5%	2.3%	0.7	-5.1	-11.2%
NC(=O)c1c(/N=C/c2cccnc2)sc2c1CCCC2	-6.6%	-2.9%	25.1*	47.2*	-5.7%
Cn1nc(C(F)(F)F)c(-c2ccc(F)cc2)c1NC(=O)c1cccnc1	1.9%	2.1%	-2.0	-15.5	11.2%
O=C1c2ccccc2C(=O)C1c1nccc2ccccc12	-6.7%	-24.1%	41.1*	96.7*	-0.1%
Cc1cccc(CNc2ccnc(-c3ccccc3CN(C)C)n2)c1	-0.6%	.	.	.	.
COc1cc2c(cc1NC(=O)C(C)N1CCN(S(=O)(=O)c3ccccc3[N+](=O)[O-])CC1)oc1ccccc12 (stereo unspecified)	-8.3%	2.6%	27.2*	55.4*	1.2%

Compound activity deposited in PubChem by National Center for Advancing Translational Sciences (NCATS).
